Screens from PubChem.
NALP1 inh – NALP1 inhibition; S. cerevisiae NALP1/ASC/caspase-1 growth, X-gal OD620, 72 h; inhibition, % at 10 µM; 0.61% of 280,000 active; AID 2071; in the data active = inhibition mostly above about 24%, no sharp cut-off; inactive = mostly below about 32%
tim10-1 inh – inhibits growth of tim10-1 mutant yeast; S. cerevisiae tim10-1 ts strain growth, BacTiter-Glo, 24 h; inhibition, % at 20 µM; 2.2% of 330,000 active; AID 463190;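 active = inhibition of at least 40%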;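 note: mutant grown at 25 °C; 0% = DMSO wells with yeast and 100% = wells holding no yeast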
tim23-1 inh – inhibits growth of tim23-1 mutant yeast; S. cerevisiae tim23-1 growth, BacTiter-Glo luminescence, 24 h; inhibition, % at 20 µM; 1.3% of 330,000 active;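 active = growth inhibition of the mutant yeast at or above 50%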;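 note: temperature-sensitive mutant grown at 25 °C; plate controls were DMSO-treated mutant yeast for no effect and medium wells lacking yeast for full effect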
NLRP3 yeast inh – inhibitors of NALP3 inflammasome in yeast. AID 2825. Yeast reconstituted NLRP3/ASC/caspase-1, beta-gal luminescence, 24 h. inhibition, % at 10 µM. 0.39% of 330,000 active;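 active = inhibition of 50% or more; inactive = inhibition below 50%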;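 note: plate controls were induced DMSO wells for no effect and uninduced yeast grown without galactose for full effect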
TIM10 inh – growth inhibitors of TIM10 yeast strain; AID 463195; S. cerevisiae TIM10 strain growth, BacTiter-Glo luminescence, 24 h; inhibition, % at 10 µM; 1.4% of 330,000 active;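 active = inhibition of 40% or more at the single tested concentration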;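 note: wild-type TIM10 isogenic control strain grown at permissive 25 °C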
tim10-1 conf – tim10-1 yeast growth inhibition, confirmed; shares compounds with tim10-1 inh; S. cerevisiae tim10-1 ts strain growth, BacTiter-Glo, 24 h; inhibition, % at 20 µM; 56% of 7,400 active; AID 463213;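 active = inhibition of yeast growth at or above a set limit in either of two repeat tests at 20 µM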;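 note: tim10-1 mutant grown at permissive 25 °C to find synthetic lethal compounds; 0% = DMSO yeast wells and 100% = medium wells without yeast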
tim10 confirm – confirmation of TIM10 yeast growth inhibitors; shares compounds with TIM10 inh; 63% of 4,600 active; S. cerevisiae tim10 strain growth, BacTiter-Glo luminescence, 24 h; inhibition, % at 10 µM;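 active = inhibition of yeast growth at or above a set limit in either of two replicates at 10 µM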;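 note: this counterscreen used the strain with wild-type TIM10; 0% = yeast with DMSO and 100% = medium wells lacking yeast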
Numbers without * were called inactive; . = no result shown. Hits are enriched below; roughly 4% of the tested compounds scored in any of these assays.

SMILES	NALP1 inh	tim10-1 inh	tim23-1 inh	NLRP3 yeast inh	TIM10 inh	tim10-1 conf	tim10 confirm
Clc1cccc(Cl)c1/C=C/c1ccn[nH]1	9.2	54.7*	39.0	-3.7	17.9	39.6*	.
O=C(c1ccc([N+](=O)[O-])s1)N1CCN(c2ccccn2)CC1	-5.8	49.2*	45.8	4.4	43.9*	47.8*	43.5*
Cc1ccc(NC(=O)CCCc2nc3ccccc3s2)c(O)c1	6.9	15.5	23.6	10.6	17.5	.	.
O=c1c2c(nc(NCCO)n1CC1CCCCC1)-c1ccccc1CC21CCCC1	8.5	54.7*	43.5	13.0	52.2*	37.5*	-34.6
CCCc1[nH]nc2c1C(c1cn[nH]c1-c1ccc(F)cc1)C(C#N)=C(N)O2 (stereo not given)	2.1	43.8*	44.1	-11.0	40.8*	47.7*	33.8*
CC(C)c1ccc(N2C(=O)CC(Sc3nc4ccccc4o3)C2=O)cc1 (stereo not given)	8.5	52.5*	30.2	33.2	53.0*	46.3*	41.0*
O=C(NC12CC3CC(CC(C3)C1)C2)c1ccc(-c2cccc(Cl)c2)o1	23.9	47.3*	47.3	19.6	46.7*	35.6*	-17.5
O=C(N/N=C\c1ccccc1OCc1ccccc1)c1ccco1	30.9	43.4*	33.8	29.1	50.3*	21.6	31.0*
COc1cccc(C(=O)NC(=S)Nc2ccccc2N2CCCC2)c1	-16.9	41.2*	34.8	16.2	49.2*	30.4*	43.7*
COCCN(C(=O)c1ccc(N2CCCC2=O)cc1)c1c(N)n(Cc2ccccc2)c(=O)[nH]c1=O	.	20.5	29.9	15.2	11.6	.	.
CCOc1ccc(OCC)c(NC(=O)CCNS(=O)(=O)c2cc(Br)cnc2N)c1	5.4	2.9	24.9	-14.7	1.5	.	.
COc1ccccc1N/C=C/c1onc(C)c1[N+](=O)[O-]	5.0	22.3	12.0	33.1	22.9	.	.
Cc1ccc(-n2cccc2C(=S)N=P(N(C)C)(N(C)C)N(C)C)cc1	5.7	40.7*	26.2	42.1	46.5*	26.0	13.6
CN(C(=O)COC(=O)c1ccc2c(c1)OCCO2)c1ccccc1	14.5	44.1*	47.9	2.8	49.8*	47.5*	43.0*
O=C(Oc1ccc(Br)cc1C(=S)N1CCCC1)c1ccccc1Cl	5.4	22.2	30.8	-5.8	26.2	.	.
CCC(C)N(CC(=O)Nc1cccc(C)c1C)C(=O)CCl (stereo not given)	-5.4	52.7*	44.9	13.0	53.6*	47.2*	46.5*
CN(C)c1ccc(C=NCC2COc3ccccc3O2)cc1 (stereo not given)	-11.5	0.5	-7.2	14.6	5.1	.	.
CCCOc1ccc(CCC(=O)N/N=C/c2ccncc2)cc1	-3.7	24.5	19.4	9.2	17.9	.	.
CCOC(=O)/C=C/C(=O)OCC(=O)Nc1cccc(Br)c1	-5.8	47.4*	38.8	-2.7	50.9*	32.9*	29.0*
CCn1ccnc1CN(C)Cc1nc(-c2ccc(C(=O)OC)cc2)no1	.	2.4	8.3	4.5	1.9	.	.
CN(C)/C=C/C(=O)c1ccc(Br)s1	0.8	7.2	27.6	12.9	-13.2	.	.
N#CC1=C(N)N(c2ncn[nH]2)C2=C(C(=O)CCC2)C1c1ccccc1 (stereo not given)	8.8	17.3	12.8	15.0	17.6	.	.
CCOC(=O)c1ccc(NS(=O)(=O)c2ccc(SC)cc2)cc1	11.5	40.8*	43.1	24.7	40.3*	38.3*	10.9
COc1ccc(S(=O)(=O)N2CCc3ccccc32)cc1C(=O)NCC(c1ccco1)N1CCCC1 (stereo not given)	.	0.7	7.6	11.7	5.6	.	.
COc1cccc2oc(-c3ccco3)cc(=O)c12	17.4	44.6*	41.3	1.1	46.8*	25.9	40.3*
SMILES	NALP1 inh	tim10-1 inh	tim23-1 inh	NLRP3 yeast inh	TIM10 inh	tim10-1 conf	tim10 confirm
COc1cc(/C=N/NC(=O)C(=O)/C=C2\NC3(CCCC3)Cc3ccccc32)ccc1O	-16.6	52.0*	45.1	-9.8	46.9*	22.4	3.8
O=C(c1ccoc1)N1CCC2(CC1)Oc1ccc(F)cc1C(=O)C21CC(c2ccc(Cl)cc2)=NO1 (stereo not given)	0.5	29.2	-6.7	21.9	-13.1	.	.
COc1ccccc1/C=c1\sc2nc(-c3ccccc3OC)nn2c1=O	13.1	48.6*	47.2	14.6	50.0*	54.2*	23.6
CN1CCN(/N=C/c2c3ccccc3c(Cl)c3ccccc23)CC1	4.6	47.3*	38.7	-17.9	47.2*	52.2*	46.0*
COC(=O)C(=C/C(C)=C/c1cccnc1)C(=O)OC	0.4	50.5*	42.4	42.3	49.9*	41.1*	46.0*
COc1ccccc1NC(=S)N(Cc1ccccc1)Cc1ccccn1	4.8	16.6	35.4	-0.6	31.3	.	.
NS(=O)(=O)c1ccc(CCNC(=O)C(=O)c2cn(CC(=O)N3CCCC3)c3ccccc23)cc1	34.3	-13.2	-10.0	7.8	0.7	.	.
COc1cc(/C=C2/N=C(C3CCCCC3)OC2=O)cc(OC)c1OC	12.7	43.2*	39.4	14.7	43.7*	33.2*	29.1
O=C(CCN1C(=O)C2CCCCC2C1=O)Nc1nc(-c2ccccc2)cs1 (stereo not given)	2.1	2.7	-14.3	-4.8	-3.5	.	.
CC1CCCN(S(=O)(=O)c2cc3c4c(c2)CCN4C(=O)CC3)C1 (stereo not given)	.	8.6	-0.5	11.7	1.6	.	.
COc1ccccc1C(=O)N(CCC1CCCN1C)c1nc2ccccc2s1 (stereo not given)	6.2	13.2	10.3	8.5	-8.7	.	.
COc1ccc(-c2cc(=O)oc3c(C)c(O)ccc23)cc1	16.4	19.1	15.5	-4.6	11.2	.	.
Cc1c(C(=O)c2ccccc2C(=O)O)sc2ccccc12	7.9	11.7	12.4	21.9	-9.5	.	.
C=CCNc1nnc(SC2CC(=O)N(c3ccc(OC)cc3)C2=O)s1 (stereo not given)	-6.6	67.2*	37.1	15.2	40.2*	61.0*	45.8*
C=CCn1c(O)c(N=NC(=S)Nc2ccccc2F)c2ccccc21	9.0	47.5*	14.1	12.4	45.6*	43.7*	29.1
CC(=O)Nc1ccc(C(=O)OCc2ccccc2Cl)cc1	37.9	53.9*	36.4	16.6	42.5*	26.0	34.4*
Cc1ccc(-c2nc3c(=O)n(C)c4ccccc4c3o2)cc1	0.9	52.3*	45.2	13.3	57.6*	31.4*	64.0*
CCn1c(C)c(/C=N/Nc2nc3ccccc3s2)c2ccccc21	-1.5	48.2*	20.8	2.7	42.5*	25.2	27.3
O=C(Nc1nc2c(Cl)c(Cl)ccc2s1)C1CC1	9.1	10.6	1.2	43.1	19.2	.	.
Nc1nnnn1/N=C/C(Br)=C/c1ccccc1	3.7	46.4*	36.8	30.5	55.3*	47.7*	52.6*
